Experimental data as given in the supplement of paper PMC7156485.
± gives the standard deviation of the averaged measurements.

Experiments:
Conditions in all cases: concentration: 10 µM; 24 h
[1] = test system: HCC1569; test: cell number relative to DMSO (% of DMSO); higher = more cells (less growth inhibition / toxicity)
In short: (§1)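 Compounds were applied at 10 µM for 24 h at 37 °C, in triplicate, to HCC1569 and TDF cells. The cells were then fixed and stained for H1.0, and nuclei were counterstained with DAPI. Nuclear H1.0 intensity or cell number is reported relative to the plate control as a percent, taking the median of replicates. Smoothing for positional effects was applied to HCC1569 values only.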

[2] = test system: TDF; test: as above
In short: as §1

[3] = test system: TDF; test: H1.0 immunofluorescence intensity relative to DMSO (% of DMSO); higher = stronger H1.0 induction, active = 120 or more
In short: as §1

[4] = test system: HCC1569; test: H1.0 immunofluorescence intensity relative to DMSO (% of DMSO); higher = stronger H1.0 induction, active = 140 or more
In short: as §1
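Wherever H1.0 immunofluorescence intensity relative to DMSO is given: TDF is a line of transformed human dermal fibroblasts of mesenchymal origin.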
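Wherever cell number relative to DMSO is given: TDF denotes transformed human dermal fibroblasts of mesenchymal origin.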

`NCCCCN=C(N)N.O=S(=O)(O)O` [Agmatine sulfate] was tested, and the cell number [1] was 106, the cell number [2] was 98.2 and the H1.0 immunofluorescence intensity [3] was 88.7 (inactive). For the same compound, the H1.0 immunofluorescence intensity [4] was 92.4 (inactive).

`Cl.OC(CN1CCN(c2cccc(Cl)c2)CC1)C(c1ccccc1)c1ccccc1` (configuration not stated) was tested, and the cell number [1] was 102, the cell number [2] was 111 and the H1.0 immunofluorescence intensity [3] was 94.8 (inactive). For the same compound, the H1.0 immunofluorescence intensity [4] was 88.3 (inactive).

For `COc1ccc2cc1Oc1ccc(cc1)CC1c3cc(c(OC)cc3CCN1C)Oc1c(OC)c(OC)cc3c1C(C2)N(C)CC3` (configuration not stated) [Isotetrandrine], the cell number [1] was 97.9, the cell number [2] was 83.8 and the H1.0 immunofluorescence intensity [3] was 111 (inactive). The H1.0 immunofluorescence intensity [4] was 103 (inactive).

For `CC#CC(=O)Nc1cc2c(Nc3ccc(F)c(Cl)c3)ncnc2cn1` [EGFR/ErbB-2/ErbB-4 Inhibitor], the cell number [1] was 87.1, the cell number [2] was 78.2 and the H1.0 immunofluorescence intensity [3] was 104 (inactive). The H1.0 immunofluorescence intensity [4] was 113 (inactive).

`C#CC1(O)CCC2C3CCC4=Cc5oncc5CC4(C)C3CCC21C` (configuration not stated) [Danazol] was tested, and the cell number [1] was 97.02 ± 0.7, the cell number [2] was 98.36 ± 0.75 and the H1.0 immunofluorescence intensity [3] was 95.4 (inactive). For the same compound, the H1.0 immunofluorescence intensity [4] was 100 (inactive).

In the case of `CN1CCN(C2Cc3ccccc3Sc3ccc(Cl)cc32)CC1.O=C(O)C=CC(=O)O` (configuration not stated) [Clorotepine maleate], the cell number [1] is reported as 98.5, the cell number [2] is reported as 102 and the H1.0 immunofluorescence intensity [3] is reported as 106 (inactive). The H1.0 immunofluorescence intensity [4] was 118 (inactive).

With `COc1cc(-c2oc3cc(O)cc(O)c3c(=O)c2OC2OC(CO)C(O)C(O)C2O)ccc1O` (configuration not stated) [Isorhamnetine-3-glucoside] the cell number [1] was 102, the cell number [2] was 98.2 and the H1.0 immunofluorescence intensity [3] was 97.6 (inactive). For the same compound, the H1.0 immunofluorescence intensity [4] was 85.8 (inactive).

With `O=c1[nH]c(=O)c2nc3ccccc3nc2[nH]1` [Alloxazine] the cell number [1] was 101, the cell number [2] was 91.6 and the H1.0 immunofluorescence intensity [3] was 101 (inactive). For the same compound, the H1.0 immunofluorescence intensity [4] was 92.1 (inactive).

`CC(C)(C(=O)O)c1ccc(C(O)CCCN2CCC(C(O)(c3ccccc3)c3ccccc3)CC2)cc1.Cl` (configuration not stated) [Fexofenadine hydrochloride] was tested, and the cell number [1] was 105, the cell number [2] was 111 and the H1.0 immunofluorescence intensity [3] was 91.2 (inactive). For the same compound, the H1.0 immunofluorescence intensity [4] was 90.5 (inactive).

In the case of `CCCCCCCCCCCCCCCCCCCCCCC(=O)O` [Tricosanoic acid], the cell number [1] is reported as 99.7, the cell number [2] is reported as 99.8 and the H1.0 immunofluorescence intensity [3] is reported as 105 (inactive). The H1.0 immunofluorescence intensity [4] was 105 (inactive).

`COc1cc2c(cc1OC)C1C(C)c3ccc(OC)c(OC)c3CN1CC2` (configuration not stated) [Corydaline] was tested, and the cell number [1] was 96.9, the cell number [2] was 106 and the H1.0 immunofluorescence intensity [3] was 94.4 (inactive). For the same compound, the H1.0 immunofluorescence intensity [4] was 84.2 (inactive).

For `CC1OC(OCC2OC(Oc3c(-c4ccc(O)c(O)c4)oc4cc(O)cc(O)c4c3=O)C(O)C(O)C2O)C(O)C(O)C1O` (configuration not stated) [Rutin], the cell number [1] was 107, the cell number [2] was 102 and the H1.0 immunofluorescence intensity [3] was 91.6 (inactive). The H1.0 immunofluorescence intensity [4] was 88 (inactive).

For `CON(C)C(=O)[C@H](O)[C@H](Cc1ccccc1)NC(=O)c1cc2cc(Cl)ccc2[nH]1`, the cell number [1] was 103, the cell number [2] was 110 and the H1.0 immunofluorescence intensity [3] was 88.1 (inactive). For the same compound, the H1.0 immunofluorescence intensity [4] was 103 (inactive).

`OCC1OC(n2cnc3c(NC4CC5CCC4C5)ncnc32)C(O)C1O` (configuration not stated) was tested, and the cell number [1] was 99.1, the cell number [2] was 92.5 and the H1.0 immunofluorescence intensity [3] was 96.9 (inactive). For the same compound, the H1.0 immunofluorescence intensity [4] was 91.9 (inactive).

With `CCOC(=O)C1=CC2(CC)CCCN3CCc4c(n1c1ccccc41)C32` (configuration not stated) [Vinpocetine] the cell number [1] was 101 ± 3, the cell number [2] was 106 ± 5.3 and the H1.0 immunofluorescence intensity [3] was 93.2 (inactive). For the same compound, the H1.0 immunofluorescence intensity [4] was 98.8 (inactive).

For `O=c1ccc2ccc(O)c(O)c2o1` [7,8-dihydroxy-2H-chromen-2-one], the cell number [1] was 99.2, the cell number [2] was 79.9 and the H1.0 immunofluorescence intensity [3] was 96.2 (inactive). For the same compound, the H1.0 immunofluorescence intensity [4] was 91 (inactive).

`CCN(CC)CCNC(=O)c1ccc(N)cc1.Cl` [Procainamide.HCl] was tested, and the cell number [1] was 108, the cell number [2] was 101 and the H1.0 immunofluorescence intensity [3] was 91.2 (inactive). For the same compound, the H1.0 immunofluorescence intensity [4] was 101 (inactive).

`CC(C)(O)CCC(O)C(C)(O)C1CCC2(O)C3=CC(=O)C4CC(O)C(O)CC4(C)C3CCC12C` (configuration not stated) was tested, and the cell number [1] was 102, the cell number [2] was 97 and the H1.0 immunofluorescence intensity [3] was 102 (inactive). The H1.0 immunofluorescence intensity [4] was 94.8 (inactive).

For `Cl.Nc1cc(Cl)c(NC2=NCCN2)c(Cl)c1` [p-Aminoclonidine hydrochloride], the cell number [1] was 100, the cell number [2] was 114 and the H1.0 immunofluorescence intensity [3] was 97.1 (inactive). The H1.0 immunofluorescence intensity [4] was 88.3 (inactive).

`COc1cc2c(c(OC)c1OC)-c1c(cc3c(c1OC)OCO3)C[C@H](C)[C@@](C)(O)C2` was tested, and the cell number [1] was 97.6, the cell number [2] was 95.4 and the H1.0 immunofluorescence intensity [3] was 96.3 (inactive). The H1.0 immunofluorescence intensity [4] was 101 (inactive).

With `COC1C=CC=C(C)C(=O)NC2=CC(=O)C=C(C2=O)C(OC)C(C)CC(OC)C(OC)C(C)C=C(C)C1OC(N)=O` (configuration not stated) [Herbimycin A, Streptomyces sp.] the cell number [1] was 62.4, the cell number [2] was 54.7 and the H1.0 immunofluorescence intensity [3] was 88.3 (inactive). The H1.0 immunofluorescence intensity [4] was 180 (active).

`CCCCN1CCCCC1C(=O)Nc1c(C)cccc1C` (configuration not stated) [Bupivacaine] was tested, and the cell number [1] was 97.9, the cell number [2] was 108 and the H1.0 immunofluorescence intensity [3] was 101 (inactive). For the same compound, the H1.0 immunofluorescence intensity [4] was 120 (inactive).

`NC(C(=O)O)C1CC1C(=O)O` [(2S,1'S,2'S)-2-(carboxycyclopropyl)glycine] was tested, and the cell number [1] was 105, the cell number [2] was 110 and the H1.0 immunofluorescence intensity [3] was 85.1 (inactive). The H1.0 immunofluorescence intensity [4] was 83.4 (inactive).
